Consider 33 compounds from PubChem BioAssay.

Unmarked numbers belong to inactive results. This is one part of the list. The source made the active and inactive calls. Rule as the data show it, unless noted: active = inhibition above about 25%; inactive = the rest.

In assay [1] the target is Nuclear receptor coactivator 1 (Homo sapiens) (UniProt Q15788). Description: SRC1 coactivator transcriptional activity inhibitors, confirmation, cell-based, luminescence, quadruplicate (AID 588820;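 active = mean inhibition above 46.68%, the untreated control wells mean plus 3 SD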;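 also: 0% = DMSO wells and 100% = gossypol 36 µM treated wells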). Particulars: HEK293 GAL4-SRC1 luciferase reporter, at 3.6 µM, active compounds read high. On the technique in general: Reporter assays use an easily measured gene product as a stand-in for the process of interest.

A short description of assay [2]: VP16 transactivation inhibitors, counter-screen for SRC1 inhibitor project, cell-based, luminescence, high throughput (AID 588824). Particulars: cell-based VP16 transactivation luciferase luminescence; at 3.6 µM; active compounds read high.
Assay [3] deals with transactivating tegument protein VP16 (Human herpesvirus 1). Put plainly: VP16 transactivation reporter inhibitors, counter-screen for SRC2 inhibitor project, cell-based, luminescence, single concentration (AID 652007; in the data active = inhibition above about 36%). Particulars: cell-based VP16 transactivation luciferase reporter, at 8.9 µM, active compounds read high. On the technique in general: Counterscreens check selectivity or assay interference.

For assay [4], the target named is Nuclear receptor coactivator 2 (Homo sapiens) (UniProt Q15596). Description: SRC2 coactivator transcriptional activity inhibitors, confirmation, cell-based, luminescence, HEK293, triplicate (AID 652008;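 active = mean inhibition above 46.5%, the solvent-only control mean plus 3 SD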;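 also: 0% = DMSO-treated cells and 100% = Gossypol at 36 µM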). Particulars: HEK293 GAL4-SRC2 luciferase reporter, at 8.9 µM, active compounds read high.
Assay [5] addresses Receptor-interacting serine/threonine-protein kinase 2 (Homo sapiens) (UniProt O43353). Put plainly: NOD2-RIPK2 binding disruptors, retest, confirmation, fluorescence, CHO cells, BLA complementation, triplicate (AID 624370;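 active = mean inhibition across replicates above a set limit taken from the earlier primary screen, cut at about 21% in these data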;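 also: 0% = DMSO-only wells and the high end = clavulanate BLA-blocked wells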). Particulars: CCF4 FRET, at 4.98 µM, active compounds read high.
Assay [6] can be described thus: beta-lactamase reporter inhibitors in CHO cells, confirmation, artefact control for NOD2-RIPK2 interaction inhibitor project, cell-based, CHO-K1 CMV-bla, CCF4 FRET, fluorescence (AID 624371;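 active = mean inhibition above the low-control mean inhibition plus three low-control SD, cut at about 11% in these data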;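 also: 0% = DMSO only wells and 100% = clavulanate high control wells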). Particulars: CCF4 FRET ratio, counterscreen, at 4.98 µM, active compounds read high.
Assay [7] is described as follows: Gal4-VP16 luciferase reporter inhibitors, counter-screen for COUP-TFII antagonist project, cell-based, luminescence, HEK293 (AID 687007; in the data active = inhibition above about 13%). Particulars: at 8.5 µM, active compounds read high.
For assay [8], the target named is COUP transcription factor 2 (Homo sapiens) (UniProt P24468). Description: NR2F2 transcriptional activity inhibitors, confirmation, cell-based, luciferase reporter, HEK293, triplicate (AID 687008;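 active = mean inhibition over three repeats above a set limit taken from the earlier primary screen, cut at about 38% in these data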;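 also: 100% = cells given the luciferase reporter alone without the COUP-TF2 vector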). Particulars: HEK293 NGFI-A luciferase reporter, luminescence; at 8.5 µM; active compounds read high.
The test system of assay [9] is DAF-12 nuclear receptor (Heterodera glycines), GAL4-LBD fusion. Put plainly: H. glycines DAF-12 receptor agonists, confirmation, cell-based, luminescence, HEK293, GAL4-LBD fusion (AID 743050;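 active = mean activation over triplicate wells above the hit cutoff derived from the earlier primary screen, cut at about 11% in these data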;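 also: 0% = DMSO low control and 100% = 2 mM sodium butyrate high control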). Particulars: HEK293 GAL4-hgDAF12 luciferase reporter, agonist mode; at 6.8 µM; active compounds read high; percent of butyrate response.
In assay [10] the target is Oxysterols receptor LXR-beta (Homo sapiens) (UniProt P55055). Put plainly: LXR agonists, Gal4 luciferase reporter, confirmation, counter-screen for hgDAF-12 agonist project, cell-based, luminescence, HEK293, H. glycines campaign (AID 743051;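 active = mean activation of the triplicate above a set limit carried over from the primary screen, none filed active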). Particulars: 24 h, at 6.8 µM, active compounds read high.
Sequence of Oxysterols receptor LXR-beta (Homo sapiens) (P55055 whole entry, looked up, the tested form may be a part): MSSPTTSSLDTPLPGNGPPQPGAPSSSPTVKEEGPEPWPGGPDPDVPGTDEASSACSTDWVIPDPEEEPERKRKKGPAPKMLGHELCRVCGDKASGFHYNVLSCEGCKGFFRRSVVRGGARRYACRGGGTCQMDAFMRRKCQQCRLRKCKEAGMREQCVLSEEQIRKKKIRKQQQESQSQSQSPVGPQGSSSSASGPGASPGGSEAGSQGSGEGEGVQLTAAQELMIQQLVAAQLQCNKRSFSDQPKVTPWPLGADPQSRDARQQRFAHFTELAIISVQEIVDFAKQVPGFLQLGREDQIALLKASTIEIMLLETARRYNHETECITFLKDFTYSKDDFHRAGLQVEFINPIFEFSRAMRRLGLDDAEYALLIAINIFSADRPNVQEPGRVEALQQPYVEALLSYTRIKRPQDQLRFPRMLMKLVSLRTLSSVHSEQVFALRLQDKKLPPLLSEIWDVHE

Sequence of Nuclear receptor coactivator 1 (Homo sapiens) (Q15788 whole entry, looked up, the tested form may be a part): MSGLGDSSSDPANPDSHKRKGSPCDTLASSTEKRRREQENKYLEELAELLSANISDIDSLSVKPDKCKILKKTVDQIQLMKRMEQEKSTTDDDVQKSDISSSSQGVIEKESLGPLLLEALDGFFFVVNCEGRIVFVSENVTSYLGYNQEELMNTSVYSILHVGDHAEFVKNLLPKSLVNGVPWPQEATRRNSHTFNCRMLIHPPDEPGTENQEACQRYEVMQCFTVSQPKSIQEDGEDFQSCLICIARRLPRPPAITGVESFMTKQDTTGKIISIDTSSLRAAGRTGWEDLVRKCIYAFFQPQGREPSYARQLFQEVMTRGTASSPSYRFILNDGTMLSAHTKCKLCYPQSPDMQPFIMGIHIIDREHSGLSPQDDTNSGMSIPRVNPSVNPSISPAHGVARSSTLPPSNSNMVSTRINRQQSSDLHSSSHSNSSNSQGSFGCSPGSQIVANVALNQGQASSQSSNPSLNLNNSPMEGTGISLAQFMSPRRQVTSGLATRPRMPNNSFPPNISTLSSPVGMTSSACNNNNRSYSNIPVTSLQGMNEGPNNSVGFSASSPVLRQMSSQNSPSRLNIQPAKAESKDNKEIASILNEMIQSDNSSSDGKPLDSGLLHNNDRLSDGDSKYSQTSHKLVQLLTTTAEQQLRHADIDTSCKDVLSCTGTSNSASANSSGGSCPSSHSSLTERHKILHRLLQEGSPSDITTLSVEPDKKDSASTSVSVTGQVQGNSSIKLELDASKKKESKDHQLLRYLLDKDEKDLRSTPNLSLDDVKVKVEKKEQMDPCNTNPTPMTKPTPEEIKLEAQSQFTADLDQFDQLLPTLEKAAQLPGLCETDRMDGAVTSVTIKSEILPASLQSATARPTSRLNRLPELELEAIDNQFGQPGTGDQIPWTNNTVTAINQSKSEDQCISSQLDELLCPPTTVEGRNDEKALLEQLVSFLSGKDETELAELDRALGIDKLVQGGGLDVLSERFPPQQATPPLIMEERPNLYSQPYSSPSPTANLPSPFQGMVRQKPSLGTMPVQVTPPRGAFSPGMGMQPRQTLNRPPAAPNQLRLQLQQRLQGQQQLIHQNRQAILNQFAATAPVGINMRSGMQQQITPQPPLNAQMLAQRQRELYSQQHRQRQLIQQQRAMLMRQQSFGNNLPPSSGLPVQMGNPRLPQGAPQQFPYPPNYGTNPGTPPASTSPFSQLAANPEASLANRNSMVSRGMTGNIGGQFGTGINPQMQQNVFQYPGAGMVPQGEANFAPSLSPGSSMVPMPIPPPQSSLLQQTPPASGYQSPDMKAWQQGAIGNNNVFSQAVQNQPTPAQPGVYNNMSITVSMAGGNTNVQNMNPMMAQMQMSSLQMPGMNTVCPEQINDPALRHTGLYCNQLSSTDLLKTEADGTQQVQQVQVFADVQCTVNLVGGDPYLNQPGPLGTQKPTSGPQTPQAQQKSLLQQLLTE
Sequence of Receptor-interacting serine/threonine-protein kinase 2 (Homo sapiens) (O43353 whole entry, looked up): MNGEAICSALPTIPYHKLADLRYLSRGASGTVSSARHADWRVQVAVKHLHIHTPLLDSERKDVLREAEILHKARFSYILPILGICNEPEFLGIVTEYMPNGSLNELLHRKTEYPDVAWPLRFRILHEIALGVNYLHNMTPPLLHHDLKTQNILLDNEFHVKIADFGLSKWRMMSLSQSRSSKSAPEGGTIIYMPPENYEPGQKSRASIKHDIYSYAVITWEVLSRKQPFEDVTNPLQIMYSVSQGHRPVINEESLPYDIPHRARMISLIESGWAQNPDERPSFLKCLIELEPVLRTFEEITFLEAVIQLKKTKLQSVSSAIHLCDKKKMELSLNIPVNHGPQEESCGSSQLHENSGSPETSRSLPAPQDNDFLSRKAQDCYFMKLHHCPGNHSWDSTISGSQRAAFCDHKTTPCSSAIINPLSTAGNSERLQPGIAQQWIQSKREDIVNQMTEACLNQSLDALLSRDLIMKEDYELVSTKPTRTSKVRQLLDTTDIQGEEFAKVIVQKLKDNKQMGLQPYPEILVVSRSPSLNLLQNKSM
Sequence of Nuclear receptor coactivator 2 (Homo sapiens) (Q15596 whole entry, looked up, the tested form may be a part): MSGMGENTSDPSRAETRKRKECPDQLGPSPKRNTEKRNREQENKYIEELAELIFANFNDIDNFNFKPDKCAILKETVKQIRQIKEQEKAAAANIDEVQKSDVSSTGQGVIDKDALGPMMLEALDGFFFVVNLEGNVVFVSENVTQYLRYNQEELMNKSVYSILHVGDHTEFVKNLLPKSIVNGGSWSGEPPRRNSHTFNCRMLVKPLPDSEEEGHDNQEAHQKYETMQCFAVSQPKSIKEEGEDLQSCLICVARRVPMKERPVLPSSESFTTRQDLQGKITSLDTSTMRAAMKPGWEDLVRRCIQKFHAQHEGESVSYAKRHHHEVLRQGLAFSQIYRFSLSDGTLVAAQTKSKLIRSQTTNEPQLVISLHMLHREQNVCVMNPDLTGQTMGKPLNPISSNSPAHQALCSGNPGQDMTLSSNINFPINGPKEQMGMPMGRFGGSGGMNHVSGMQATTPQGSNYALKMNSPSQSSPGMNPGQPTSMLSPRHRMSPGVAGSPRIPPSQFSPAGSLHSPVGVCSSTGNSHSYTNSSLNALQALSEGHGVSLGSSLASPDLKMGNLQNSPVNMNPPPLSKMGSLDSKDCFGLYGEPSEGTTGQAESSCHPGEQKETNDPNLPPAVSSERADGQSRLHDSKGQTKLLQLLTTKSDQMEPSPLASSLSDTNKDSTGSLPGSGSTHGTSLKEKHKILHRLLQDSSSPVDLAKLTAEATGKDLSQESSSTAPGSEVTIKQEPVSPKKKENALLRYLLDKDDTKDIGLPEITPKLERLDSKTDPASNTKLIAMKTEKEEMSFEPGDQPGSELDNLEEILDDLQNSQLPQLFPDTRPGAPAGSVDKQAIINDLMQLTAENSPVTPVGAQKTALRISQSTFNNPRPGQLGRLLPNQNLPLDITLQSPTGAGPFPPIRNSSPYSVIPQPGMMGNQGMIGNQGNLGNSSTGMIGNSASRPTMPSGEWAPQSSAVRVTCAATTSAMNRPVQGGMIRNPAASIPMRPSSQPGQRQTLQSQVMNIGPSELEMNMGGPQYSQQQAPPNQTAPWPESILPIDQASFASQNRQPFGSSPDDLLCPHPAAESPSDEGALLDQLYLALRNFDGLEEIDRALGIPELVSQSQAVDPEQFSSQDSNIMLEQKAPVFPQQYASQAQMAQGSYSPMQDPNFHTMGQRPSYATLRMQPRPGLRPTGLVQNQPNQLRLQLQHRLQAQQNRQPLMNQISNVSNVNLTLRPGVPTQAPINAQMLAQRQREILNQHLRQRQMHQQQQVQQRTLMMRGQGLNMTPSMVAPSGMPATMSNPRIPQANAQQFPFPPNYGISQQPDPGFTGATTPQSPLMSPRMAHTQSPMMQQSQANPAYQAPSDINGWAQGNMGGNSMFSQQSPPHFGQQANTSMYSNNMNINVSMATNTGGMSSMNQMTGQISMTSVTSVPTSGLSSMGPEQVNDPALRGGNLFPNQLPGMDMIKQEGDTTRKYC
Sequence of COUP transcription factor 2 (Homo sapiens) (P24468 whole entry, looked up, the tested form may be a part): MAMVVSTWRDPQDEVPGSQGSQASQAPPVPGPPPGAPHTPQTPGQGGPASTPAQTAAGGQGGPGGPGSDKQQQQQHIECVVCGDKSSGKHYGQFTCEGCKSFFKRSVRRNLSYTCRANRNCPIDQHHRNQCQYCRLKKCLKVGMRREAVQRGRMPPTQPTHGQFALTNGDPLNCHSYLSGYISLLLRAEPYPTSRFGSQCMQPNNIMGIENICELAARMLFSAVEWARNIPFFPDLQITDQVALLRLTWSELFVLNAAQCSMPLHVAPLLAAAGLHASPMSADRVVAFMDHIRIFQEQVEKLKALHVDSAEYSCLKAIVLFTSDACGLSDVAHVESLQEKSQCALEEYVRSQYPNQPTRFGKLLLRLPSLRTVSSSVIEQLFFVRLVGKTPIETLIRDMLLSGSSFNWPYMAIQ

Regarding `Cc1cc(Nc2cccc(Cl)c2)nc(NCc2ccccc2)n1`, the inhibition was -6.91% in assay [1], 12.4% in assay [2], -3.2% in assay [3] and 13.1% in [4].

Consider `C[C@H]1CN([C@@H](C)CO)C(=O)c2cc(-c3cccc(F)c3)cnc2O[C@@H]1CN(C)S(C)(=O)=O`, for which the values for the inhibition in assay [5] and in assay [6] were -4.32% and -1.39%, respectively.

`C=C1C(=O)C23C(O)C1CCC2C12COC3(O)C(O)C1C(C)(C)CCC2O` (configuration not stated): the inhibition in [1] was -16%; in assay [2], -9.14%; in assay [3] it was 2.43%; in [4] it was 25.9%.

As to `COc1cccc2sc(N(CCCN(C)C)C(=O)CCS(=O)(=O)c3ccccc3)nc12`, the inhibition in [5] is 40.3% (active); in [6], 8.45%.

Regarding `CC(=O)Nc1ccc(C=Cc2ccc([N+](=O)[O-])cc2)cc1`, the inhibition in assay [5] is 21.3% (active); in [6], 33.9% (active).

Consider `COCCNC(=O)c1c[nH]c2ccc(S(=O)(=O)N3CCc4ccccc43)cc2c1=O`, for which the inhibition is 43.8% in assay [1], 29.5% (active) in assay [2], 20.1% in [3] and 33.5% in assay [4].

For the compound `c1cn(-c2ncnc3sc4c(c23)CCCC4)cn1`, the inhibition is 11.4% in assay [1], 7.19% in [2], -1.75% in assay [3] and -4.88% in assay [4].

As to `O=C(NCCc1cccc(Cl)c1)c1ccc(OC2CCN(Cc3ccccn3)CC2)cc1`, the inhibition in assay [1] is -20.2%; in [2] it was -8.94%; in assay [3], 12.7%; in assay [4], 39.1%.

`COc1ccc(CNc2ncc(-c3ccc(F)cc3)n2C)c2ccccc12`: the inhibition is 41.3% in [1], -14.1% in [2], 24.8% in assay [3] and 94.5% (active) in [4].

As for `COc1ccc2c(c1OC)C(=O)OC2Nc1nc(-c2ccccc2)cs1` (configuration not stated), the inhibition in [5] was 10.3%; in assay [6], 6.11%.

As to `COc1ccc(C2=CC(c3cccc(OC)c3)n3nnnc3N2)cc1` (configuration not stated), the inhibition was 3.71% in assay [5] and 10.4% (active) in [6].

In the case of `O=C(NN=Cc1ccc(N2CCOCC2)cc1)c1cc2ccccc2cc1O`, the inhibition in [5] is 0.56%; in assay [6] it was 2.74%.

Consider `Cc1ccccc1Cn1c(C)nc2ccccc21`, for which the inhibition in assay [1] was -27.4%; in assay [2], 29.1% (active); in [3], 20%; in assay [4], 27%.

`COc1ccc(C(C[N+](=O)[O-])n2nc(C)cc2C)cc1` (configuration not stated): the inhibition in assay [5] was 40.9% (active); in [6] it was -5.9%.

With `Cc1cccc(-n2ncc(Cl)c(Cl)c2=O)c1`, the values for the inhibition in assay [5] and in assay [6] were 31.5% (active) and 2.52%, respectively.

Regarding `O=C(Nc1ccc2c(c1)OCCO2)C(c1cc2ccccc2o1)N1CCN(c2ccc(F)cc2)CC1` (configuration not stated), the inhibition in assay [1] is 3.86%; in assay [2], -2.84%; in assay [3], -43.1%; in [4] it was 28.6%.

Regarding `Cc1sc2ncnc(NC3CCN(Cc4ccccc4)CC3)c2c1C`, the inhibition is -6.93% in assay [1], 23.8% in assay [2], 14.3% in assay [3] and 29% in [4].

As for `C=CCNc1ncnc2ccc(Br)cc12`, the inhibition in assay [1] is 30.3%; in [2], 21%; in [3] it was 1.3%; in assay [4] it was 42.1%; in assay [7] it was 9.27%; in assay [8], 22.7%.

Take `CC(=O)N1CCCC(c2cc(C(=O)Nc3ccccc3)no2)C1` (configuration not stated): the inhibition in [1] is -48.3%; in assay [2], -15.3%; in assay [3] it was -36.7%; in assay [4] it was 40.6%.

Take `O=C1C=C(NCCc2cc(Br)c(O)c(Br)c2)C(=O)c2ncccc21`: the inhibition is -170% in assay [1], 14.2% in assay [2], 4.39% in assay [3] and 25.9% in assay [4].

On to `O=C1CC(C(F)(F)C(F)(F)C(F)(F)C(F)(F)F)=Nc2ccccc2N1`, for which the inhibition in assay [5] is -1.13%; in assay [6], 0.83%.

In the case of `CCOC(=O)C1=C(C)N(C[C@@H]2CC[C@@H](Cc3ccc(-c4ccccc4)cc3)O2)C(=O)NC1c1ccc([N+](=O)[O-])cc1` (some centres not stated), the inhibition in [5] is -2.24%; in assay [6], -1.01%.

Consider `O=C(CSc1ncn[nH]1)Nc1nc(-c2cccc([N+](=O)[O-])c2)cs1`, for which the results for the inhibition in assay [5] and in [6] were 2.59% and 3.63%, respectively.

With `Cc1cc(NC(=O)Cc2ccccc2)c2ccccc2n1`, the inhibition in [1] was 11.1%; in assay [2] it was 36.5% (active); in assay [3], 9.96%; in assay [4], 24.6%.

Turning to `O=C(Cc1csc(Nc2nc(=S)[nH]c3ccccc23)n1)NCCCN1CCN(c2cccc(Cl)c2)CC1`, the inhibition is 38% (active) in assay [5] and 55.8% (active) in assay [6].

Turning to `Cc1nnc(SCC(=O)Nn2cnnc2)s1`, the figures for the inhibition in assay [5] and in [6] were -0.84% and -0.41%, respectively.

With `O=C(Nc1cccc2c1CCCC2)c1cc([N+](=O)[O-])ccc1Cl`, the inhibition is 19% in assay [1], 25% in assay [2], 48.5% (active) in assay [3] and 62.2% (active) in assay [4].

In the case of `Cc1ccc(NC(=O)Cn2sc3ccccc3c2=O)cc1`, the inhibition in [5] is 33.2% (active); in assay [6] it was 3.75%.

Consider `O=[N+]([O-])/C=C/c1ccc2c(ccn2Cc2ccccc2)c1`, for which the inhibition is 83.3% (active) in assay [5] and 7.27% in [6].

Turning to `Cc1ccc(-c2nnc(SCC(=O)Nc3ccccc3F)o2)cc1`, the inhibition in [1] is -8.02%; in assay [2], 26.2% (active); in [3], 19.4%; in assay [4], 60% (active).

Take `CNc1cncc(-c2ccc(NS(C)(=O)=O)cc2)n1`: the values for the inhibition in assay [1] and in assay [2] were 20.8% and 31% (active), respectively. Also, the activation in assay [9] was 8.61%; in assay [10], 0.06%.

Regarding `O=C(CCN1CCc2ccccc2C(O)(c2ccccc2)C1)c1ccc2c(c1)OCCO2` (configuration not stated), the inhibition was 3.17% in assay [5] and -1.26% in assay [6].

On to `CN(c1ccc(C(=O)N2CCN(Cc3ccc4c(c3)OCO4)CC2)cc1)S(=O)(=O)c1ccccc1`, for which the inhibition in assay [1] is 14.7%; in assay [2] it was 23%; in [3] it was 31%; in assay [4], 37.4%.

As usually defined, the inhibition is the change of the read-out against control, counted positive when it falls.
